# Laboratory results reported in the supplement of paper PMC6555819.
# Assays:
# Experiment in all cases: PBM binding z-score (relative to random genomic background probes); higher = stronger binding; sequences stand for … in GC…GCGATTGACAGCGTAGAATGAAGG
# [1] = test system: FXR:RXRa (NR concentration 270 nM, RXRa partner concentration 90 nM)
# Procedure, shortened: (§1)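 Probes were double-stranded and carried 34-nt variable regions with direct-repeat seeds, single-nucleotide variants, half-site ablations and random human genomic background sequences, printed on custom Agilent 4×180K protein-binding microarrays. Arrays were incubated 1 h with ligand-free nuclear receptor dimers in PBS pH 7.4, 2% milk, 0.02% Triton X-100, 1 mM DTT, 0.2 mg/mL BSA and 0.4 mg/ml salmon testes DNA. Antibodies against each partner (one per run) detected binding, and scanned fluorescence was regression-normalized. Binding z-scores use the random background probes as reference.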
# [2] = test system: LXRa:RXRa (NR concentration 270 nM, RXRa partner concentration 90 nM)
# Procedure, shortened: as §1
# [3] = test system: LXRa homodimer (NR concentration 270 nM)
# Procedure, shortened: as §1
# [4] = test system: LXRb:RXRa (NR concentration 270 nM, RXRa partner concentration 90 nM)
# Procedure, shortened: as §1
# [5] = test system: LXRb homodimer (NR concentration 270 nM)
# Procedure, shortened: as §1
# [6] = test system: PPARa:RXRa (NR concentration 270 nM, RXRa partner concentration 90 nM)
# Procedure, shortened: as §1
# [7] = test system: PPARg:RXRa (NR concentration 180 nM, RXRa partner concentration 90 nM)
# Procedure, shortened: as §1
# [8] = test system: PPARg:RXRa 270nM:90nM, anti-RXR (NR concentration 270 nM, RXRa partner concentration 90 nM)
# Procedure, shortened: as §1
# [9] = test system: PPARg:RXRa 30nM:10nM, anti-RXR (NR concentration 30 nM, RXRa partner concentration 10 nM)
# Procedure, shortened: as §1
# [10] = test system: PPARg:RXRa 90nM:30nM, anti-RXR (NR concentration 90 nM, RXRa partner concentration 30 nM)
# Procedure, shortened: as §1
Sequence,PBM binding z-score [1],PBM binding z-score [2],PBM binding z-score [3],PBM binding z-score [4],PBM binding z-score [5],PBM binding z-score [6],PBM binding z-score [7],PBM binding z-score [8],PBM binding z-score [9],PBM binding z-score [10]
TGAATGAGGTTATAAGATCAAGGAACGTTGCAAA,1.48,1.44,-0.207,0.961,0.00759,3.01,1.79,2.39,1.08,1.89
TAGCCGAGGTCAGATCGGGCCAGTATACGCTATA,5.46,4.26,0.00263,3.74,0.611,4.8,3.14,3.56,1.05,2.17
ATCTCTTGGTAAAGATAGTTCAGTGAATGCAAAT,0.445,0.78,0.577,0.693,0.423,0.553,0.212,0.257,0.185,0.285
CCGAATAGGTTATGGGGCATTCAGGCAACGGTGA,0.575,0.686,-0.0267,1.02,-0.297,2.16,1.97,3.14,0.896,2.04
ATCTCTAGGTAACTAGTTCAGTGAAAGAGAGGAC,0.133,0.11,-0.0189,0.143,0.75,0.794,0.87,0.974,0.417,0.722
CGTCCAAGGTCATAGTAGGTCAGTGAAGACAGAT,7.5,7.17,4.25,5.79,1.31,5.54,5.27,5.42,2.67,4.32
CGTCCAAGGTCAGCAGGTAAGTGAAAGCGACGTG,5.48,3.22,-0.131,2.36,-0.25,4.3,3,3.31,0.585,2.28
TCTAGTTGGACACGGAGGTCACACACGACGGGTA,2.81,2.85,2.1,2.85,0.421,3.68,2.46,3.05,3.26,2.88
AGTCATAGTTCAGGACGAGGTAACGTAAAGCACG,1.09,1.13,-0.0495,0.662,0.0216,1.54,1.53,1.53,0.782,0.867
ATACCAAGGTGATCGTGATGTCGTTGATACTAAC,0.333,0.0372,0.013,0.116,-0.0295,0.0573,0.279,0.281,0.217,0.0356
ATCTCTAGGTAAAGATAATTCAGTGAATGCAAAT,0.311,0.4,0.217,0.485,0.372,0.312,0.908,0.48,0.443,0.348
CCGACTGGGCCAAGGTCATTGATCAGTCAAAGCA,2.94,2.76,0.884,2.65,-1.02,3.83,2.29,3,0.61,2.11
TCTGCTAGGTCACCGATGGTCAGCTAATCTGCTA,3.75,3.3,-0.47,2.07,-0.343,3.82,3.64,4.04,2.09,3.11
TATACAGGTTCAAAGGCCAGAGTACGAATGTCGA,3.17,4.13,2.06,2.27,1.19,3.41,2.89,3.54,1.9,2.88
TCTTGTAGATCTATAGAGGTTAAGAAAGTGCGCT,0.449,3.17,0.171,1.78,-0.194,1.81,0.274,1.62,2.58,2.23
CATACAGGGCCAGCTAGGCCAGAGTAGGGACGGC,-0.56,-0.822,-0.918,-1.15,-0.413,-0.817,0.311,-0.829,-0.392,-1
CCTGCTAGGTCATTGTCAGCTAATCTACAGTATG,3.88,2.99,0.878,1.84,0.257,2.94,1.29,2.14,0.169,1.22
CCTACTTGGCCATCAGGTCATTGATATCAACGTT,2.95,1.81,2.06,2.21,0.454,2.12,0.623,1.36,0.665,1.13
GATACAGGGGCAGCTAGAGGCCAGAGTATGGAAA,0.0694,0.017,-0.177,0.453,-0.405,0.26,0.483,0.296,-0.0735,-0.078
GCTAGCAGGACATTTGGGTCACTCAATGACGGGC,0.0183,-0.0744,-0.248,-0.0431,-0.72,1.31,0.997,0.479,-0.424,-0.0664

Sequence,PBM binding z-score [1],PBM binding z-score [2],PBM binding z-score [3],PBM binding z-score [4],PBM binding z-score [5],PBM binding z-score [6],PBM binding z-score [7],PBM binding z-score [8],PBM binding z-score [9],PBM binding z-score [10]
TATAGTTGGTCACGGAGGTCACACACGACGGGTA,3.47,3.92,3.29,3.47,1.25,4.09,4.49,3.8,1.92,3.19
GCATATAGGTAATACAAGCTGAAAGTCCGATTGT,-0.216,-0.314,-0.237,-0.399,-0.434,0.493,0.856,0.592,0.14,0.385
CGAAATAGGTCAAGGACAGTGAATCTCCGCACGC,5.6,4.09,0.715,3,0.676,5.27,7.22,6.58,4.2,6.39
GCTTACGGGTCAAAGGTGATAGCATGAATAGAAT,6.24,4.59,0.0435,4.64,0.353,6.57,10.2,8.54,7.83,9.26
AGAATGAGGTTACCAAAGATGAGGGAAACGCTTG,1.89,2.71,-0.269,1.35,-0.264,3.26,2.61,2.78,1.03,1.94
ATCGAAAGGTGGTGAGGTGAGTATACAGAAAGGC,0.483,0.31,0.284,0.389,0.161,0.744,0.668,0.261,0.347,0.438
AACTCTAGGTAAAGTTCAGTGAAAGATCGATAGA,0.741,1.51,1.46,1.06,0.134,2.44,3.7,4.77,2.77,4.53
TCCGCTAGGTCAACGATGGTCAGCTAATCTGCTA,2.89,2.67,0.0246,1.54,-0.303,3.09,2,2.53,1.82,2.22
ACTAGCAGGCCAAGGGTCACTCACGATTAGTCCG,2.5,2.67,0.186,2.74,-0.177,4.69,7.31,6.69,5.72,6.89
ACCGAAAGGTCGAAGGTGAGTATACCCACCCGAA,4.73,3.55,-0.00494,2.87,0.185,4.8,4.39,4.89,1.89,3.85
ACTATTAGTTGACTGAGGGCAACCGATACGACGC,0.492,0.678,0.199,0.459,0.656,0.506,0.804,0.0428,0.173,0.117
CCTCCTAGGTCATGGTCAGCTAATCTACAGTATG,3.85,2.79,0.804,2.24,0.0954,3.8,2.72,2.89,0.958,2.09
GATACAGGGTAAAGGCCAGAGTACGCGTATTGAT,0.103,-0.0959,-0.132,0.0218,-0.658,2.46,4.52,5.45,3.7,5.48
ATGCCAAGGTGATCGTGAGGTCGTTGATACTAAC,1.44,0.89,0.206,0.945,-0.844,1.55,0.467,0.399,-0.303,0.00157
TTTCGGAGGACACGAAGGTCAGAGCTTTCCAGAG,1.83,1.7,0.81,1.61,-0.442,2.12,0.582,1.32,0.325,0.593
TGTCAAAGTTAAAAGGTAACGTAAGTATCCACAC,0.429,0.482,-0.245,0.823,-0.178,2.09,2.26,3.15,1.03,2.13
TCTATTGGTTGAAGGGCAACCGACGAGTCCGTTT,0.476,0.767,0.01,0.546,0.657,1.23,0.669,2.98,3.37,3.23
TTAACAAGGTGAGCTGAGGTCGTTGATCCAACTC,1.71,1.21,-0.57,0.45,-0.886,1.72,0.604,0.987,0.415,0.24
ACTAGTTGGTCGGCTGAGGTCACACACAATTCGG,3.37,2.69,1.73,2.93,0.679,3.59,1.43,2.08,0.45,1.51
